{"source": "the supplement of paper PMC8728848", "binders": {"B1": {"name": "SP16664B-bot-474-25-474 (Bacteroides ovatus) (protein)", "chain": "CEEDIEIGNKIDESSYLASTQLSGLLLDENTNKNSSVIELRNNEYSTNVVFRLSKLPQKGVDVQIAVEESYAAIYNTIHETDFEVFPAANVKIANNGTFVLAPDDKVTPSVKVTLTAFDGMEEDKTYIVPLTVTSSTEGVTFTETSKHMVLLVQDYRNKPNTNKGEDAVQTVLYFEVNDTNPLNALEFLTESGKYFFDHIVLFAANINWDPEKQRVYLANNENVQFLLDNNDKYLQPLRKAGMKIIISILGNHDEAGVAQLSDMGAREFARELAAYCRAYNLDGVAFDDEYSNSPDLSNPWLASPSAYAGSRLMYECKAVMPEKIVSLYNLGNMYSSSLQVIDGIEPGQYCDYAVADYGGAAGPGTGMTLKQCAGMSIELRRGSGNSSESTARSRKEAGYGYYMFFALDPSLYGSQVYRCQSVCKGLYDETLVYPSYYYKKNSTEREAIN"}}, "assay_in_all_cases": "glycan array binding signal (z-score within array); higher = stronger binding", "settings_in_all_cases": "glycan notation: IUPAC condensed, linker removed", "key": {"[1]": {"target": "Fuc(a1-2)Gal(b1-4)GlcNAc(b1-3)[Fuc(a1-3)[Gal(b1-4)]GlcNAc(b1-6)]Gal(b1-4)Glc", "in_short": "(§1)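 Glycan array binding is given as a within-array Z-score, which can be read as non-binding when negative. The arrays, 3228 of them, came from the Consortium for Functional Glycomics database and were retained only where the protein sequence was available. Z-scores were averaged across arrays of the same protein sequence at different concentrations or buffers and across linkers.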"}, "[2]": {"target": "Fuc(a1-2)[Gal(a1-3)]Gal(b1-3)GlcNAc(b1-3)GalNAc", "in_short": "as §1"}, "[3]": {"target": "Fuc(a1-2)[GalNAc(a1-3)]Gal(b1-3)GalNAc(b1-3)Gal(a1-4)Gal(b1-4)Glc", "in_short": "as §1"}, "[4]": {"target": "Fuc(a1-2)[GalNAc(a1-3)]Gal(b1-3)GlcNAc(b1-6)GalNAc", "in_short": "as §1"}, "[5]": {"target": "Fuc(a1-2)[GalNAc(a1-3)]Gal(b1-4)GlcNAc(b1-2)Man(a1-3)[Fuc(a1-2)[GalNAc(a1-3)]Gal(b1-4)GlcNAc(b1-2)Man(a1-6)]Man(b1-4)GlcNAc(b1-4)GlcNAc", "in_short": "as §1"}, "[6]": {"target": "Fuc(a1-2)[GalNAc(a1-3)]Gal(b1-4)GlcNAc(b1-2)Man(a1-3)[Fuc(a1-2)[GalNAc(a1-3)]Gal(b1-4)GlcNAc(b1-2)Man(a1-6)]Man(b1-4)GlcNAc(b1-4)[Fuc(a1-6)]GlcNAc", "in_short": "as §1"}, "[7]": {"target": "Fuc(a1-3)[Gal(b1-4)]GlcNAc(b1-2)Man(a1-3)[Fuc(a1-3)[Gal(b1-4)]GlcNAc(b1-2)Man(a1-6)]Man(b1-4)GlcNAc(b1-4)GlcNAc", "in_short": "as §1"}, "Fuc(a1-4)GlcNAc": {"target": "Fuc(a1-4)GlcNAc", "in_short": "as §1"}, "Gal(a1-2)Gal": {"target": "Gal(a1-2)Gal", "in_short": "as §1"}, "Gal(a1-3)Gal": {"target": "Gal(a1-3)Gal", "in_short": "as §1"}, "[8]": {"target": "Gal(a1-3)Gal(b1-3)GlcNAc(b1-6)GalNAc", "in_short": "as §1"}, "[9]": {"target": "Gal(a1-3)Gal(b1-4)GlcNAc(b1-2)Man(a1-3)[Gal(a1-3)Gal(b1-4)GlcNAc(b1-2)Man(a1-6)]Man(b1-4)GlcNAc(b1-4)GlcNAc", "in_short": "as §1"}, "[10]": {"target": "Gal(a1-3)Gal(b1-4)[Fuc(a1-3)]GlcNAc", "in_short": "as §1"}, "[11]": {"target": "Gal(a1-3)Gal(b1-4)[Fuc(a1-3)]GlcNAc(b1-2)Man(a1-3)[Gal(a1-3)Gal(b1-4)[Fuc(a1-3)]GlcNAc(b1-2)Man(a1-6)]Man(b1-4)GlcNAc(b1-4)GlcNAc", "in_short": "as §1"}, "Gal(a1-3)GalNAc": {"target": "Gal(a1-3)GalNAc", "in_short": "as §1"}, "[12]": {"target": "Gal(a1-3)[Gal(a1-4)]Gal(b1-4)GlcNAc", "in_short": "as §1"}, "[13]": {"target": "Gal(a1-4)Gal(b1-3)GlcNAc(b1-2)Man(a1-3)[Gal(a1-4)Gal(b1-3)GlcNAc(b1-2)Man(a1-6)]Man(b1-4)GlcNAc(b1-4)GlcNAc", "in_short": "as §1"}, "Gal(b1-3)Gal": {"target": "Gal(b1-3)Gal", "in_short": "as §1"}, "[14]": {"target": "Gal(b1-3)GalNAc(a1-3)[Fuc(a1-2)]Gal(b1-4)GlcNAc", "in_short": "as §1"}, "[15]": {"target": "Gal(b1-3)GlcNAc(b1-2)[Gal(b1-3)GlcNAc(b1-6)]Man(a1-6)[Gal(b1-3)GlcNAc(b1-2)Man(a1-3)]Man(b1-4)GlcNAc(b1-4)GlcNAc", "in_short": "as §1"}, "[16]": {"target": "Gal(b1-3)GlcNAc(b1-3)Gal(b1-4)GlcNAc(b1-2)Man(a1-3)[Gal(b1-3)GlcNAc(b1-3)Gal(b1-4)GlcNAc(b1-2)Man(a1-6)]Man(b1-4)GlcNAc(b1-4)GlcNAc", "in_short": "as §1"}, "[17]": {"target": "Gal(b1-3)[Fuc(a1-4)]GlcNAc(b1-6)GalNAc", "in_short": "as §1"}, "[18]": {"target": "Gal(b1-4)GlcNAc(b1-2)Man(a1-3)[Gal(b1-4)GlcNAc(b1-2)Man(a1-6)]Man(b1-4)GlcNAc(b1-4)GlcNAc", "in_short": "as §1"}, "[19]": {"target": "Gal(b1-4)GlcNAc(b1-2)Man(a1-3)[Gal(b1-4)GlcNAc(b1-2)Man(a1-6)][Gal(b1-4)GlcNAc(b1-4)]Man(b1-4)GlcNAc(b1-4)[Fuc(a1-6)]GlcNAc", "in_short": "as §1"}, "[20]": {"target": "Gal(b1-4)GlcNAc(b1-2)[Gal(b1-4)GlcNAc(b1-6)]Man(a1-6)[Gal(b1-4)GlcNAc(b1-2)Man(a1-3)]Man(b1-4)GlcNAc(b1-4)[Fuc(a1-6)]GlcNAc", "in_short": "as §1"}, "[21]": {"target": "Gal(b1-4)GlcNAc(b1-3)Gal(b1-3)GlcNAc", "in_short": "as §1"}, "[22]": {"target": "Gal(b1-4)GlcNAc(b1-3)Gal(b1-4)GlcNAc(b1-2)Man(a1-3)[Gal(b1-4)GlcNAc(b1-3)Gal(b1-4)GlcNAc(b1-2)Man(a1-6)]Man(b1-4)GlcNAc(b1-4)GlcNAc", "in_short": "as §1"}, "[23]": {"target": "Gal(b1-4)GlcNAc(b1-3)Gal(b1-4)GlcNAc(b1-3)Gal(b1-4)GlcNAc", "in_short": "as §1"}, "[24]": {"target": "Gal(b1-4)GlcNAc(b1-3)Gal(b1-4)GlcNAc(b1-3)Gal(b1-4)GlcNAc(b1-2)Man(a1-3)[Gal(b1-4)GlcNAc(b1-3)Gal(b1-4)GlcNAc(b1-3)Gal(b1-4)GlcNAc(b1-2)Man(a1-6)]Man(b1-4)GlcNAc(b1-4)GlcNAc", "in_short": "as §1"}, "[25]": {"target": "Gal(b1-4)GlcNAc(b1-3)Gal(b1-4)GlcNAc(b1-3)Gal(b1-4)GlcNAc(b1-2)[Gal(b1-4)GlcNAc(b1-3)Gal(b1-4)GlcNAc(b1-3)Gal(b1-4)GlcNAc(b1-6)]Man(a1-6)[Gal(b1-4)GlcNAc(b1-3)Gal(b1-4)GlcNAc(b1-3)Gal(b1-4)GlcNAc(b1-2)Man(a1-3)]Man(b1-4)GlcNAc(b1-4)[Fuc(a1-6)]GlcNAc", "in_short": "as §1"}}, "note": "Only a selection was taken, and the strongest signals are over-represented in it overall."}
{"binder": "B1", "values": [{"measurement": "glycan array binding signal (z-score)", "setting": "[1]", "result": -0.136}, {"measurement": "glycan array binding signal (z-score)", "setting": "[2]", "result": -0.535}, {"measurement": "glycan array binding signal (z-score)", "setting": "[3]", "result": -0.296}, {"measurement": "glycan array binding signal (z-score)", "setting": "[4]", "result": -0.622}, {"measurement": "glycan array binding signal (z-score)", "setting": "[5]", "result": 0.635}, {"measurement": "glycan array binding signal (z-score)", "setting": "[6]", "result": 1.16}, {"measurement": "glycan array binding signal (z-score)", "setting": "[7]", "result": 2.22}, {"measurement": "glycan array binding signal (z-score)", "setting": "Fuc(a1-4)GlcNAc", "result": 2.34}, {"measurement": "glycan array binding signal (z-score)", "setting": "Gal(a1-2)Gal", "result": 0.194}, {"measurement": "glycan array binding signal (z-score)", "setting": "Gal(a1-3)Gal", "result": -0.094}, {"measurement": "glycan array binding signal (z-score)", "setting": "[8]", "result": 0.049}, {"measurement": "glycan array binding signal (z-score)", "setting": "[9]", "result": 2.23}, {"measurement": "glycan array binding signal (z-score)", "setting": "[10]", "result": -0.366}, {"measurement": "glycan array binding signal (z-score)", "setting": "[11]", "result": 1.65}, {"measurement": "glycan array binding signal (z-score)", "setting": "Gal(a1-3)GalNAc", "result": -0.504}, {"measurement": "glycan array binding signal (z-score)", "setting": "[12]", "result": -0.405}, {"measurement": "glycan array binding signal (z-score)", "setting": "[13]", "result": 1.04}, {"measurement": "glycan array binding signal (z-score)", "setting": "Gal(b1-3)Gal", "result": -0.262}, {"measurement": "glycan array binding signal (z-score)", "setting": "[14]", "result": -0.291}, {"measurement": "glycan array binding signal (z-score)", "setting": "[15]", "result": 0.525}, {"measurement": "glycan array binding signal (z-score)", "setting": "[16]", "result": -0.246}, {"measurement": "glycan array binding signal (z-score)", "setting": "[17]", "result": 0.134}, {"measurement": "glycan array binding signal (z-score)", "setting": "[18]", "result": -0.21}, {"measurement": "glycan array binding signal (z-score)", "setting": "[19]", "result": -0.39}, {"measurement": "glycan array binding signal (z-score)", "setting": "[20]", "result": -0.218}, {"measurement": "glycan array binding signal (z-score)", "setting": "[21]", "result": -0.433}, {"measurement": "glycan array binding signal (z-score)", "setting": "[22]", "result": 1.81}, {"measurement": "glycan array binding signal (z-score)", "setting": "[23]", "result": -0.33}, {"measurement": "glycan array binding signal (z-score)", "setting": "[24]", "result": 1.88}, {"measurement": "glycan array binding signal (z-score)", "setting": "[25]", "result": 2.21}]}
